Rows were chosen to be rich in hits. Some 0.67% of all compounds tested hit in one or more screens of this group.
NPR1 activator: GC-A stimulated cGMP production enhancers – HEK293 GC-A cells, cGMP TR-FRET, EC30 ANP, primary screen | Atrial natriuretic peptide receptor 1 (Homo sapiens), P16066 | 0% at EC30 ANP, 100% saturating ANP | activation, % at 10 µM | hit rate 0.14% among 370,000; in the data active = activation above about 40%
CaV13 FRET inh: Primary screen for inhibitors of IQ motif and Ca2+-dependent inactivation inhibitor domain binding in CACNA1D, Förster resonance energy transfer in living cells, … | AID 743397 | inhibition, % at 12.3 µM | HEK cells, CFP/YFP FRET ICDI-IQ, plate reader, 10 min; percent FRET-ratio fall versus neutral wells | hit rate 0.098% among 340,000;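 active = mean replicate inhibition of at least 30% and at least 1% of replicates passing that level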;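 also: 0% = median of the neutral control wells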
Rin1 Abl inh: inhibitors of Rin1-Abl protein binding, primary screen, biochemical, TR-FRET | inhibition, % at 7.35 µM | hit rate 0.4% among 360,000; in the data active = inhibition above about 5%, passing the limit was not always enough
NPR2 activator: human GC-B receptor activators, primary screen, HEK293 GC-B cells, cGMP TR-FRET, EC30 CNP; Atrial natriuretic peptide receptor 2 (Homo sapiens), P20594; 0% at EC30 CNP, 100% saturating CNP; activation, % at 10 µM; hit rate 0.11% among 370,000;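 active = activation at 10 µM reaching about 35% in either raw or pattern-adjusted values, limit read from the data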
Starred values were filed as active, the others as inactive; / = no result given; + = active, no number.

SMILES	NPR1 activator	CaV13 FRET inh	Rin1 Abl inh	NPR2 activator
O=C(Nc1ccc(Cl)cc1)Nc1cccc(C(=O)O)c1	1.0	-4.6	6.0	-1.0
O=C(O)c1cccc(NC(=O)c2cn(-c3ccccc3)nc2-c2ccncc2)c1	-3.8	-2.2	2.1	-2.4
CCCCNC(=O)C1(C(=O)c2ccc(OC)cc2)CC(C(=O)OCC)=NO1 (stereo not drawn)	0.1	/	/	6.9
Cc1ccc(Cn2nnc3c2-c2cc(F)ccc2S(=O)(=O)N(C(C)(C)C)C3)cc1	0.3	/	/	0.1
O=C1c2cccc3cccc(c23)C(=O)C1(O)O	-0.3	-3.7	14.4*	4.1
CCCC(=O)Oc1ccc2c(C)cc(=O)oc2c1	5.2	-5.4	-0.7	-3.4
O=C(CCc1c[nH]c2ccccc12)OCC(=O)c1ccccc1	0.9	36.3*	-3.1	5.2
Cc1ccc2nc(-c3ccc(Cl)cc3)c(Cc3cccc(F)c3)n2c1	27.1	-8.6	/	36.4*
COC(=O)[C@]12C[C@H](CC(=O)NCCc3ccccc3OC)C(=O)N(Cc3ccc4c(c3)OCO4)C1=C[C@H](C(C)C)O[C@@H]2C1CC1	-8.1	/	/	-12.9
C=CCN(C)CC#CCCCCl	0.7	/	/	1.9
Cc1cc(=O)oc2cc(OC(=O)c3cncc(Br)c3)ccc12	-5.1	44.8*	-0.1	3.1
COc1ccc(-c2cc(-c3nnc(SCc4cccc5ccccc45)n3N)[nH]n2)cc1	2.7	/	/	1.0
CCOC(=O)c1ccc(NC(=O)c2cccc3c2C(=O)N(CC2CCCO2)C3)cc1 (stereo not drawn)	4.0	-2.7	1.5	-15.7
C[C@@H]1OC(c2ccccc2)N(C)[C@H]2C[C@H]3c4[nH]c5cccc(-c6ccccc6)c5c4CCN3C[C@@H]12 (stereo partly drawn)	4.5	/	/	1.9
Cc1cc(F)cc(C)c1Cn1cnc2c(cnn2C(C)(C)C)c1=O	0.3	-4.1	0.7	-0.1
c1ccc(-c2ccc(CNc3nc(-c4ccccn4)nnc3-c3ccccc3)cc2)cc1	0.0	/	/	1.0
O=C(CNCc1ccccc1[N+](=O)[O-])N1CCC2(CC1)OCCO2	-2.7	/	/	-4.9
O=C(Nc1ccccc1C(F)(F)F)OCCCN1CCC2(CCC(c3ccccc3)CC2)C1=O (stereo not drawn)	-1.1	/	/	2.1
Cc1cc(Br)cn2c(Cc3cccc(Cl)c3)c(-c3ccco3)nc12	24.2	-6.0	/	15.9
O=C(CSc1nnc(-c2ccccc2F)o1)OCc1ccccc1	60.6*	-11.5	1.6	-4.6
Cn1c(=S)c2[nH]c(SCCC(C)(C)C)nc2n(C)c1=O	44.1*	-6.6	-2.0	50.2*
COc1cccc(-c2nnc(SCC(=O)Nc3ccc(Oc4ccccc4)cc3)n2Cc2ccco2)c1	5.2	/	/	7.1
CN1CC(=O)N2[C@@H](C[C@]3(c4c[nH]c5ccccc45)c4ccccc4N(S(=O)(=O)c4ccccc4)[C@H]23)C1=O	-3.0	/	/	-9.1
CC1C(=O)N(Cc2cn(CCC3OCCCO3)nn2)CCS(=O)(=O)N1Cc1ccc(-c2ccc(Cl)cc2)cc1 (stereo not drawn)	50.0*	-4.9	-3.6	-3.9
O=c1oc2ccccc2c2oc3cc(O)c(O)cc3c12	13.6	-4.0	-3.1	-2.0
SMILES	NPR1 activator	CaV13 FRET inh	Rin1 Abl inh	NPR2 activator
C=CCn1c(-c2ccc(OC)c(OC)c2)n[nH]c1=S	0.1	-4.6	-0.8	0.6
COc1ccc(CN(CCN2CCOCC2)C(=O)c2cc(Cl)ccc2F)cc1OC	3.1	/	/	-7.0
CCOC(=O)C1=CN(CC2CCCO2)C=C(C(=O)OCC)C1c1ccccc1C(F)(F)F (stereo not drawn)	-11.7	76.0*	-2.7	-7.1
Cc1cnc(NC(=O)CSc2nnc(COc3c(C)cccc3C)o2)s1	0.7	-2.6	-0.6	96.8*
O=C(COC(=O)CCc1c[nH]c2ccccc12)NCc1ccccc1	-1.3	-5.1	-0.2	5.3
C=CCNc1nc(=S)[nH]c2cc(OC)c(OC)cc12	41.1*	-2.5	3.5	37.4*
O=[N+]([O-])c1ccccc1CN1CCN(S(=O)(=O)Cc2ccccc2)CC1	1.0	-2.5	1.8	2.9
C[C@@H]1COc2cc(Br)ccc2S(=O)(=O)N1Cc1cn(Cc2ccc(Br)cc2)nn1	-9.2	/	/	-4.6
Cc1nc(N2CCN(C(=O)c3ccco3)CC2)c(C#N)c2c1CCCC2	-4.3	-2.7	-0.3	-3.6
Cc1ccc(C(=O)CCS(=O)(=O)c2ccc(Cl)cc2)cc1	52.4*	-6.4	0.4	-9.6
CCn1c(=NC(=O)CSC(C)=O)sc2cc(OC)ccc21	3.7	39.5*	1.9	1.9
O=C1C(O)=C(O)C(=O)c2ccccc21	-7.8	/	23.6*	-5.9
O=S1(=O)C=CCN1Cc1cn(Cc2cccc(C(F)(F)F)c2)nn1	1.4	/	/	1.2
COC(=O)[C@]12C[C@H](CC(=O)N3CCC(c4ccccc4)CC3)C(=O)N(Cc3cccc4ccccc34)C1=C[C@H](C1CCCC1)O[C@@H]2C	4.4	/	/	4.5
c1nc(NCc2ccc3c(c2)OCO3)c2cc(-c3ccoc3)ccc2n1	42.0*	2.5	0.5	46.4*
O=C(O)c1cccc(NC(=O)c2cn(-c3ccccc3)nc2-c2cccc(Br)c2)c1	0.5	69.0*	2.1	-1.4
Cc1c(/C=N/NC(=O)c2cccnc2)c2ccccc2n1Cc1ccccc1	58.2*	-4.5	0.5	29.0
C[C@@H]1ON(C)[C@H]2C[C@H]3c4[nH]c5c(-c6ccc7c(c6)OCO7)cccc5c4CCN3C(=O)[C@@H]12	-1.6	-3.7	/	-0.1
COc1cccc(C2c3[nH]c4ccccc4c3C[C@H]3C(=O)N(c4ccccc4C(=O)N4CCC(C(=O)O)CC4)C(=O)N23)c1 (stereo partly drawn)	37.4	/	-3.7	51.4*
Cc1ccc(C(=O)CCS(=O)(=O)c2ccc(F)cc2)cc1	52.5*	-6.5	4.8	-6.1
CC(C)(C)c1cc(OC(=O)C2CCCC2)ccc1O	3.6	-10.0	0.1	5.6
COC(=O)COc1ccc2cc(-c3ccccc3)c(=O)oc2c1	43.0*	-7.6	-4.4	11.1
CCOC(=O)CSc1nnc(-c2ccc(Cl)cc2Cl)o1	66.7*	-4.3	1.2	1.0
CN1CCc2c(sc(NC(=O)C3CCCCC3)c2C(N)=O)C1	-1.5	+	0.3	2.4
COc1ccc(C2C3=C(CCCC3=O)N(CC(=O)O)C3=C2C(=O)CCC3)cc1Cl	3.0	+	4.1	-0.1
CC1(NC(=O)c2ccc(C#Cc3cccc(F)c3)cn2)COC1	3.3	/	/	-3.2
OC(c1ccccc1)(c1ccccc1)C1CCN(CCCNc2ccc(C(F)(F)F)cc2)CC1	-17.8	/	/	-11.2
Cc1csc(NC(=O)c2ccc(COc3cccc(Cl)c3)o2)n1	39.5	/	/	41.4*
COc1ccc(C(=O)c2nccc3cc(OC)c(OC)cc23)cc1OC	/	/	13.9*	/
O=C1C(=O)c2ccccc2C(O)=C1c1ccccc1F	0.7	0.9	-7.0	-1.2
